The values that follow come from PubChem BioAssay (NCI).

What all share (test): NCI-60 one-dose screen, 48 h (100 = growth as untreated, 0 = no growth, -100 = all killed)
What all share (details): 10 µM unless noted

The test system of test [1] is SK-MEL-2 melanoma.
The test system of test [2] is EKVX NSCLC.
Test [3] relates to SN12C renal.
In test [4] the test system is UO-31 renal.
In test [5] the test system is TK-10 renal.
Test [6] concerns ACHN renal.
The test system of test [7] is CAKI-1 renal.
Test [8] deals with A498 renal.
Test [9] deals with CCRF-CEM leukemia.
In test [10] the test system is MOLT-4 leukemia.
In test [11] the test system is SR leukemia.
For test [12], the system named is RPMI-8226 leukemia.
For test [13], the system named is OVCAR-8 ovarian.
Test [14] has as its system OVCAR-5 ovarian.
Test [15] relates to OVCAR-4 ovarian.
Test [16] has as its system SK-OV-3 ovarian.
Test [17] deals with IGROV1 ovarian.
Test [18] has as its system OVCAR-3 ovarian.
The subject of test [19] is HS 578T breast.
Test [20] concerns NCI/ADR-RES ovarian.

The structures appear in SMILES notation. The panel holds about 83,000 compounds, 20% with a hit somewhere; the sample as a whole holds those more often.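 Note: values are percent growth. 100 is the growth of untreated cells, values between 100 and 0 indicate rising inhibition; between -100 and 0 indicates cell death.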 A number with no mark means an inactive call. Calls of active or inactive are those of the source. Rule for the calls: active = growth percent below 10; inactive = the rest.

With `C=C1C(=O)O[C@H]2[C@H]1CC/C(COC(=O)N[C@@H](Cc1c[nH]c3ccccc13)C(=O)OC)=C\CC[C@@]1(C)O[C@@H]21`, the growth is 41.3% in [1]; 55.4% in [2]; 33.4% in [3]; 41.3% in test [4]; -23.2% (active) in test [5]; 7.04% (active) in [6]. Also, the growth in [7] is 29.7%; in test [8], 91.9%; in test [9], -12.3% (active); in test [10], -13.2% (active); in test [11], 3.24% (active); in [12], -14.2% (active). Also, the growth was 37.1% in [13]; 66% in [14]; 72.2% in [15]; 78.8% in [16]; 0.0104% (active) in [17]; -40.3% (active) in test [18]. Besides, the values for the growth in test [19] and in test [20] were 77.8% and 88.2%, respectively.

For the compound `COc1cc2c(=O)n(CCCN(C)C)c3c4cc[nH]c4ncc3c2cc1OC`, the growth in test [1] was 71.5%; in test [2] it was 51.1%; in [3] it was 33.9%; in test [4] it was 34.1%; in test [5], 53.7%; in [6] it was 26.6%. Besides, the growth in test [7] was 84.5%; in [8] it was 18.8%; in test [9], 34.5%; in test [10], -6.64% (active); in test [11], 15.7%; in [12], 22.2%. The growth in test [13] is 27.8%; in test [14], 71%; in [15], 34.7%; in test [16], 42.8%; in test [17], 45.2%; in [18], 49.1%. Further, the growth in test [19] is 65%; in test [20], 89.4%.

`Clc1ccc(C2=NN[C@H](c3cn(-c4ccccc4)nc3-c3ccccc3)C2)cc1`: the growth in test [1] was 91.4%; in test [2] it was 35.3%; in [3], 51.2%; in [4] it was 105%; in test [5] it was 99.2%; in [6], 53.1%. For the same compound, the growth is 19.6% in test [7]; 91% in [8]; 78.3% in test [9]; 77.9% in [10]; 104% in test [11]; 87.5% in [12]. The growth in [13] is 33.6%; in [14], 83.6%; in test [15] it was 68.1%; in [16] it was 61.6%; in [17], 79.5%; in [18] it was 58.6%. The growth in test [19] is 74.2%; in test [20], 55.9%.

`CN(C)c1nc(-c2cccs2)n2nc(-c3ccco3)cc2n1`: the growth in [1] is 92.9%; in test [2], 80.1%; in test [3], 92%; in [4], 57.9%; in test [5], 103%; in test [6], 96.9%. Also, the growth in test [7] was 85.5%; in [8], 74.1%; in [9], 93.9%; in test [10] it was 97%; in [11] it was 74.1%; in [12], 73.2%. Moreover, the growth in test [13] was 96%; in test [14], 99.4%; in [15], 74.6%; in [16], 90.2%; in test [17], 81.1%; in test [18], 101%. Also, the growth in test [19] was 99.2%; in [20], 93.5%.

Take `CCCCOC(=O)c1cc(O)c(O)c(O)c1`: the growth was 75% in [1]; 83.6% in [2]; 62.7% in test [3]; 31.7% in test [4]; 73% in test [5]; 75% in test [6]. Further, the growth was 70.5% in test [7]; 122% in test [8]; 36.5% in [9]; 30.7% in [10]; 44.5% in test [11]; 59.2% in test [12]. For the same compound, the growth is 68.6% in test [13]; 92.2% in test [14]; 58.9% in test [15]; 85.1% in test [16]; 55.6% in test [17]; 61.8% in test [18]. The figures for the growth in test [19] and in test [20] were 86.4% and 74.4%, respectively.

Take `CCCCCCCCN(CCCCCCCC)C(=O)CCl`: the growth is 108% in [1]; 108% in test [2]; 93.8% in test [3]; 73.3% in [4]; 108% in [5]; 100% in [6]. Also, the growth in [7] was 44.9%; in test [8], 99.8%; in test [9], -33.4% (active); in test [10] it was 90.6%; in test [11], 83.1%; in [12] it was 106%. In addition, the growth is 89.4% in test [13]; 120% in test [14]; 97% in [15]; 109% in [16]; -18.2% (active) in test [17]; 108% in [18]. The growth in test [19] is 85.1%; in [20], 94.7%.

Take `COc1ccccc1/C=C/C(=O)CCC(=O)O`: the growth in [1] is 102%; in test [2], 105%; in test [3], 100%; in test [4], 85.2%; in test [5], 110%; in test [6], 101%. For the same compound, the growth is 99% in [7]; 130% in test [8]; 96.3% in [9]; 100% in test [10]; 89.1% in [11]; 98.8% in test [12]. Further, the growth in test [13] was 105%; in test [14], 104%; in test [15] it was 104%; in test [16] it was 98.5%; in test [17] it was 110%; in test [18], 107%. The results for the growth in test [19] and in test [20] were 96% and 107%, respectively.

For the compound `CC(=O)NC1C(O[C@H]2C[C@H]3[C@@H]4CC=C5C[C@@H](O)CC[C@]5(C)[C@H]4CC[C@]3(C)[C@H]2[C@H](C)C(=O)CCC(C)C)OCC(O)C1O` (stereo not given in full), the growth in [1] is -15.9% (active); in test [2], 46.3%; in [3] it was 89.6%; in test [4], 1.5% (active); in test [5] it was 60.4%; in test [6], 44.3%. Moreover, the growth in test [7] was 30.2%; in test [8] it was -20.3% (active); in test [9], 11.5%; in [10] it was -8.22% (active); in test [11], 18.7%; in test [12], -9.81% (active). The growth in test [13] was 66.3%; in test [14], 74.2%; in test [15], 87.8%; in test [16], 37.9%; in test [17] it was 72%; in test [18], 72%. Moreover, the growth was 5.84% (active) in test [19] and 88.8% in [20].
